About 83,000 compounds went through this panel and 20% of them were active in at least one assay; those are over-represented in the sample as a whole.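 Method: cells in 96-well plates; compound added at one concentration; 48 h incubation; percent growth measured; values under 10 scored active.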 A number with no mark means an inactive call. Active and inactive are the calls of the source.
Tests used:
Assay in all cases: NCI-60 one-dose screen, 48 h (100 = growth as untreated, 0 = no growth, -100 = all killed)
Conditions in all cases: 10 µM unless noted
[1] = system: T-47D breast
[2] = system: BT-549 breast
[3] = system: MDA-MB-435 melanoma
[4] = system: MCF7 breast
[5] = system: HCT-116 colon
[6] = system: HCC-2998 colon
[7] = system: KM12 colon
[8] = system: SW-620 colon

Compound | growth [1] | growth [2] | growth [3] | growth [4] | growth [5] | growth [6] [%] | growth [7] | growth [8]
COc1cccc(/C=N\NC(=O)c2ccncc2)c1O | 28.2% | 49.8% | 83% | 26.5% | 11.6% | 57.2 | 62.6% | –
O=C(O)C1CCN(S(=O)(=O)c2ccc(-c3ccccc3)cc2)CC1 | 107% | 109% | 120% | 101% | 112% | 93.6 | 111% | –
c1ccc(CN=C(NCc2ccccc2)NCc2ccccc2)cc1 | 26.3% | 82.2% | 66.9% | 36.5% | 46.4% | – | 62.6% | 77.3%
O=C(NCCNC(=O)Oc1cccc2ccccc12)Oc1cccc2ccccc12 | 71.7% | 105% | 114% | 84.4% | 99.7% | – | 104% | 102%
CCCCCCCCCCCCC1CCCC(C)C1 (stereo not drawn) | 96.4% | 102% | 104% | 93.6% | 94.9% | 97.7 | 91.3% | –
[N-]=[N+]=NCc1ncc(-c2ccc(C(F)(F)F)cc2)c(NC2CCCCCC2)n1 | 63.1% [50 µM] | 81.9% [50 µM] | 61.6% [50 µM] | 66.2% [50 µM] | 40.5% [50 µM] | – | 46.8% [50 µM] | 75.4% [50 µM]
CN1CCC[C@@H]1CCO[C@](C)(c1ccccc1)c1ccc(Cl)cc1 | 56.1% | 69.1% | 49.8% | 63.3% | 47.9% | – | 88% | 80%
O=C(/C=C(\Nc1ccccc1)c1ccccc1)c1cn(-c2ccc([N+](=O)[O-])cc2)nn1 | 96.4% | 110% | 102% | 103% | 92.1% | – | 110% | 93.2%
COc1ccc(-c2nc3sc4c(c3c(=O)[nH]2)CCCCCC4)cc1 | 64.2% | 75.3% | 2.83% (active) | 54.1% | 33.9% | – | 34.8% | 29%
O=C(Nc1ccccc1OC(=O)c1ccccc1)c1ccccc1 | 67% | 72.7% | 104% | 27.2% | 9.26% (active) | – | 25.7% | 23.6%
Cc1nn(-c2nc3ccccc3s2)c(C)c1Oc1ccccc1O | 87.1% | 63% | 72.4% | 81.7% | 27.4% | 250 | 63.6% | –
CCCCCCCC[Si](OCC)(OCC)OCC | 96.2% | 99.1% | 109% | 98.3% | 101% | 105 | 103% | –
CC(=O)/C(=C/c1ccc(Cl)cc1)C(=O)c1ccccc1 | 83% | 97.4% | 61.4% | 53.1% | 66% | 99.2 | – | –
Clc1ccc2c(c1)C(Br)c1cc(Cl)cc(Cl)c1-2 (stereo not drawn) | 73% | 87.3% | 85.7% | 69% | 65.4% | – | 98.3% | 60.4%
COc1cc(C(=O)c2cc3c(cc2C)OCO3)cc(OC)c1OC | 58.2% | 68.3% | -49% (active) | 13.6% | 15.9% | 10.1 | 16.5% | –
COc1ccc(/C=C2/SC(=Nc3c(C)nn(-c4ccccc4)c3N)NC2=O)cc1 | 60.9% | 26.8% | -38.9% (active) | 8.99% (active) | 16.8% | 53.5 | 28.6% | –
NC(=O)c1cc(Br)cc(Br)c1NS(=O)(=O)c1ccccc1 | 99.2% | 103% | 111% | 99% | 100% | – | 106% | 101%
